High-throughput results deposited in PubChem BioAssay by several laboratories.
This is a sample that favours compounds with a hit; in the whole collection about 2.4% have one here.
m5-HT2A agonist: activates the mouse 5-HT2A serotonin receptor | P35363 | CHO-K1 mHTR2A beta-arrestin complementation, luminescence; percent of 30 µM serotonin response | activation, % at 7.6 µM | hit rate 0.66% among 360,000;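 active = activation above a run cutoff, the mean activation of all tested compounds plus 3 SD, cut at about 14% in these data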;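 also: 0% = plate median of compound wells and 100% = 30 µM serotonin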
ANO1 activ: mouse TMEM16A channel activation, primary screen; HEK293 TMEM16A/YFP-H148Q/I152L, iodide quench fluorescence; stronger effect = lower value; B-score at 10 µM; Q8BHY3; hit rate 0.3% among 340,000;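 active = fluorescence-ratio B-score plate-corrected deviation score at least 3 library SD below zero, with starting fluorescence score within 5 deviations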;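 also: channel opened by trigger with iodide after compound preincubation; score built on the fluorescence ratio of max minus min over baseline; more negative score means more quench and so TMEM16A activation or potentiation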
NOD2-RIPK2 inh: blocks binding of human NOD2 to RIPK2. O43353. CHO BLA complementation NOD2-RIPK2, CCF4 ratio. inhibition, % at 4.98 µM. hit rate 0.38% among 360,000. AID 624267; in the data active = inhibition above about 21%;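 also: 0% = vehicle only and 100% = reference blocker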
Target sequence (O43353 whole entry, looked up): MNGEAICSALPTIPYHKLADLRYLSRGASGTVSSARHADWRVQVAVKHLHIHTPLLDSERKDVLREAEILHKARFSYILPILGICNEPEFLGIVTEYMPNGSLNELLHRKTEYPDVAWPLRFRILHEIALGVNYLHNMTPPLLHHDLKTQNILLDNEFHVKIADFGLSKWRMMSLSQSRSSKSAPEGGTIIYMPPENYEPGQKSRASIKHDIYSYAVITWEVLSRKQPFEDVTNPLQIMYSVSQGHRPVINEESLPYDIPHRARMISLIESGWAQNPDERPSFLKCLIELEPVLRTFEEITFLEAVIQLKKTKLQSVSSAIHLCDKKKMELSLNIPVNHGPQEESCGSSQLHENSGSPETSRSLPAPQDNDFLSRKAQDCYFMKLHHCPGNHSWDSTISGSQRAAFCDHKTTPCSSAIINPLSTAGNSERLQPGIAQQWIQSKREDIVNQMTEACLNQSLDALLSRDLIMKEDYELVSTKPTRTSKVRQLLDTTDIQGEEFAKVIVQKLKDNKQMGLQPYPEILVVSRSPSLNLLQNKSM
TLR9-MyD88 inh: TLR9-MyD88 interaction inhibition; Q9NR96+Q99836; hit rate 0.21% among 340,000; inhibition, % at 4.98 µM; CHO BLA complementation TLR9-MyD88, CCF4 FRET ratio;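 active = inhibition above the mean over all tested compounds plus 3 SD, cut at about 21% in these data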;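 also: 0% = DMSO only wells and 100% = clavulanate BLA inhibitor control wells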
TLR4-MyD88 BLA: TLR4-MyD88 interaction inhibition in cells | O00206+Q99836 | HeLa CL3-4 TLR4/MyD88 BLA complementation, FRET ratio | inhibition, % at 8.4 µM | hit rate 0.18% among 200,000 | AID 861; in the data active = inhibition above about 25%;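 also: 0% = vehicle and 100% = reference inhibitor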
TMEM16A inh: blocks the mouse calcium-activated chloride channel TMEM16A | normalized B-score (activity score, 25-100; higher = stronger inhibition) at 10 µM | hit rate 1.2% among 310,000 | Q8BHY3 | HEK293 TMEM16A/YFP iodide influx fluorescence, ionomycin;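 active = ratio plate-corrected score three or more library SD toward inhibition, starting fluorescence score within five deviations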;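 also: score derived from kinetic fluorescence span divided by baseline fluorescence per well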
TLR9-MyD88 conf: TLR9-MyD88 interaction inhibition, confirmation; shares compounds with TLR9-MyD88 inh; CHO TLR9/MyD88 BLA complementation, CCF4 FRET ratio; inhibition, % at 4.98 µM; hit rate 51% among 680; AID 540250;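 active = mean inhibition across three repeats above about 21% taken from the earlier screen, limit read from the data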;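 also: blue over green emission ratio reports constitutive TLR9 MyD88 association via BLA complementation; 0% = DMSO vehicle wells and 100% = clavulanate BLA inhibitor wells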
BLA counter-1: counter-screen for TLR9-MyD88 inhibitors: non-selective beta-lactamase inhibitors. shares compounds with TLR9-MyD88 inh. inhibition, % at 4.98 µM. hit rate 7% among 680. CHO-BLA cells, CCF4 FRET ratio, BLA reporter;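 active = mean inhibition above a 50% cutoff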;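 also: counterscreen of TLR9-MyD88 hits on CMV-driven BLA in CHO-K1 cells; 0% = DMSO alone and 100% = clavulanate blocking BLA; higher means less blue over green ratio so more BLA blockade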
TLR9 CHO tox: CHO cell toxicity counter-screen for TLR9-MyD88 inhibitors; shares compounds with TLR9-MyD88 inh; TLR9-MyD88 CHO cells cytotoxicity, luminescence; inhibition, % at 4.98 µM; hit rate 39% among 680; in the data active = inhibition above about 11%
TMEM16A reconf: TMEM16A (mouse) chloride channel inhibition, re-confirmation; shares compounds with TMEM16A inh; HEK293 TMEM16A/YFP-H148Q, iodide quench fluorescence; ionomycin added to raise cell calcium; inhibition, % at 10 µM; hit rate 39% among 2,300; AID 652189;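 active = mean duplicate percent inhibition, scaled so buffer wells are 0 and the reference blocker 100, over three buffer SD above buffer mean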
HEK293 Ca mobil: counter-screen for TMEM16A inhibitors: effect on calcium mobilization; shares compounds with TMEM16A inh; TMEM16A/YFP HEK293, Fluo4 calcium mobilization; calcium response (% of ionomycin), % at 10 µM; hit rate 2% among 2,300;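 active = duplicate-averaged calcium signal over 20% of the ionomycin maximum, relative to buffer baseline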;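 also: each well's signal is peak minus trough fluorescence divided by its pre-addition baseline; 0% = buffer wells and 100% = ionomycin wells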
Parental YFP cnt: acts in parental YFP-HEK293 cells lacking TMEM16A, counter-screen | iodide YFP quench, ionomycin | AID 652233 | 2,300 tested, under 10 active | shares compounds with TMEM16A inh | YFP ratio F(max-min)/F0 at 10 µM;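 active = yellow fluorescent protein signal ratio exceeding the buffer control mean by over 5 SD of those controls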;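 also: ratio is mean of duplicate wells from kinetic YFP trace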
ClC-1 rat inh: rat ClC-1 inhibition, TMEM16A specificity screen; shares compounds with TMEM16A inh; CHO ClC-1-YFP, iodide influx fluorescence quench; iodide control reads 0, buffer control 100; ratio percent, % at 10 µM; 2,300 tested, under 10 active; AID 652236;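 active = duplicate-mean ratio percent above the mean of iodide-only control wells, which defines zero, plus 5 of their SD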;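 also: higher percent means stronger block of ClC-1 iodide influx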
NOD2 RIPK2 conf: NOD2-RIPK2 interaction inhibition confirmed; inhibition, % at 4.98 µM; CHO cells, NOD2-RIPK2 BLA complementation, CCF4 FRET; shares compounds with NOD2-RIPK2 inh; hit rate 70% among 1,200;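 active = mean inhibition across replicates above a set limit taken from the earlier primary screen, cut at about 21% in these data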;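 also: 0% = DMSO-only wells and the high end = clavulanate BLA-blocked wells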
BLA counter-2: hits BLA reporter in NOD2-RIPK2 inhibitor counterscreen | shares compounds with NOD2-RIPK2 inh | CHO BLA reporter, CCF4 FRET ratio | inhibition, % at 4.98 µM | hit rate 57% among 1,200 | AID 624371;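 active = mean inhibition above the low-control mean inhibition plus three low-control SD, cut at about 11% in these data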;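 also: 0% = DMSO only wells and 100% = clavulanate high control wells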
The depositor's hits bear a star; i = inactive; . = no result shown.

SMILES	m5-HT2A agonist	ANO1 activ	NOD2-RIPK2 inh	TLR9-MyD88 inh	TLR4-MyD88 BLA	TMEM16A inh	TLR9-MyD88 conf	BLA counter-1	TLR9 CHO tox	NOD2 RIPK2 conf	BLA counter-2	others
O=Nc1c(O)n(Cc2c(Cl)cccc2Cl)c2ccccc12	0	i	29*	35*	-3	i	14	24	6	36*	42*
Cc1ccccc1CS(=O)(=O)c1ncc(Cl)c(C(=O)Nc2ccc(F)cc2)n1	-9	i	94*	34*	.	i	34*	20	90*	83*	33*
Cc1n[nH]c(C)c1N1C(=O)c2cccc3c(N4CCCCCC4)ccc(c23)C1=O	7	i	38*	27*	17	i	16	18	6	32*	42*
O=c1c2cc(F)ccc2sn1-c1ccccc1Cl	-5	.	-5	0	.	.	.	.	.	.	.
O=C(NC1CCCCC1)C(c1ccncc1)N(Cc1ccc2c(c1)OCO2)C(=O)c1cnsn1 (configuration not stated)	-1	i	-2	-13	4	i	.	.	.	.	.
CC(C)CN(c1ccccc1)S(=O)(=O)c1nnc(NC(=O)c2ccco2)s1	1	i	-3	-13	.	i	.	.	.	.	.
CC(/C=C/C1[C@H](C)C[C@H](O[C@@H]2O[C@H](CO)[C@@H](O)[C@H](O)[C@H]2O)CC1(C)C)O[C@H]1O[C@H](CO)[C@@H](O)[C@H](O)[C@H]1O (some centres not stated)	-1	i	5	-6	.	i	.	.	.	.	.
O=C(Nc1ccccc1)Nc1scc2c1c(=O)oc1ccccc12	.	.	.	.	.	i	.	.	.	.	.	TMEM16A reconf=i;HEK293 Ca mobil=i;Parental YFP cnt=-1.2;ClC-1 rat inh=-12
CN(c1ccccc1)c1ccc(/C=C/[N+](=O)[O-])cc1	-3	i	75*	26*	10	i	28*	11	81*	89*	29*
COc1ccc(N=c2oc3c(OC)cccc3cc2C(=O)NCc2ccco2)cc1OC	4	i	-3	-3	10	i	.	.	.	.	.	TMEM16A reconf=i;HEK293 Ca mobil=i;Parental YFP cnt=-1.1;ClC-1 rat inh=2
CC[C@@]1(O)C(=O)OCc2c1cc1n(c2=O)Cc2cc3c(CN(C)C)c(O)ccc3nc2-1	-1	i	72*	54*	.	i	49*	52*	60*	81*	78*
CCOc1ccc(NC(=O)CN(C)C(=O)c2ccncc2)cc1OCC	3	i	-5	-1	.	i	.	.	.	.	.
O=C(c1nc2n(n1)C(c1ccc(Cl)cc1)C=C(c1ccccc1)N2)N1CCOCC1 (configuration not stated)	2	i	48*	42*	22	i	12	12	1	27*	21*
